Reference: PubChem BioAssay
Activity calls are given as the source filed them.

Assays:
Albumin (Bos taurus) = Albumin (Bos taurus) (UniProt P02769); assay: bovine serum albumin binders on microarray, profiling panel, artefact control for SMM control protein annotation, biochemical, small-molecule microarray, Alexa647 label, 635/667 nm fluorescence (AID 1118); settings: BSA-A647 binding, fluorescence 635 nm, higher = more signal;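 further: score merges 667 nm emission intensity and signal-to-noise per printed compound spot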
Chain of Albumin (Bos taurus) (P02769 whole entry, looked up): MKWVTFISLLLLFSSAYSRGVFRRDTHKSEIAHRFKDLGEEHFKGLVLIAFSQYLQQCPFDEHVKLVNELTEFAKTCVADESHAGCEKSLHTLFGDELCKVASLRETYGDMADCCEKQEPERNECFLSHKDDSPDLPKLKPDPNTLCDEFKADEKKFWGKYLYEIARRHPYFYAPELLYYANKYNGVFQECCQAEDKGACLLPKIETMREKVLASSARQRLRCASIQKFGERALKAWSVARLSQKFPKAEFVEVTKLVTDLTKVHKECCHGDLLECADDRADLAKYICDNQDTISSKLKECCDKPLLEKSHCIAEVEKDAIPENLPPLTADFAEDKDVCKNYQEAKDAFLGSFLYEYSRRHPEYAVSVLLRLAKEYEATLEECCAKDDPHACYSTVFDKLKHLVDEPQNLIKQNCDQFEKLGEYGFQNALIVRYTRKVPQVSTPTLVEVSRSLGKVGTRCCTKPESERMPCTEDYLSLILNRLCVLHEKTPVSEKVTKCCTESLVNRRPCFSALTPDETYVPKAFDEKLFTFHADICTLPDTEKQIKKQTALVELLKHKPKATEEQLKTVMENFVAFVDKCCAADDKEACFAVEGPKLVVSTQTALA

[1] = small-molecule microarray binders of probe aXIP, primary screen, biochemical, NeuroSMM set, 635/667 nm fluorescence (AID 1119); settings: higher = more signal, called active from +8 up or from −8 down;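 further: probe is the protein aXip251-270 applied at 1 µg/mL to compound-printed slides; binding of probe to printed compounds measured as 667 nm fluorescence plus signal to noise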
[2] = small-molecule binders of probe aNOTCH3, primary screen, biochemical, small-molecule microarray, 635/667 nm fluorescence (AID 1120); settings: higher = more signal;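 further: probe is a biotin-tagged antibody raised against NOTCH3 rather than NOTCH3 protein; score merges spot fluorescence near 667 nm with spot signal to noise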
[3] = small-molecule binders of probe aNOTCH2, primary screen, biochemical, small-molecule microarray, 635/667 nm fluorescence (AID 1121); settings: higher = more signal;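 further: score merges feature fluorescence read at 667 nm with its signal to noise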
[4] = target: Carbonic anhydrase 2 (Homo sapiens) (UniProt P00918); assay: CAII small-molecule binders, profiling panel, biochemical, small-molecule microarray, Alexa647-labelled CAII (AID 1122); settings: CAII-A647 binding fluorescence, higher = more signal
[5] = COS7 lysate on small-molecule microarray, probe aHis, 635 nm (AID 1123); settings: COS7 cell lysate, fluorescence, higher = more signal;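 further: z-score combines 667nm fluorescence intensity with signal-to-noise per printed compound spot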
[6] = compound binding in COS7 lysate, probe aLAP1, primary screen, cell lysate, small-molecule microarray (AID 1124); settings: probe aLAP1, fluorescence, higher = more signal;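 further: lysate comes from COS7 cells expressing LAP1 and is applied at 0.3 µg/mL; score merges spot fluorescence near 667 nm with signal-to-noise over triplicate slides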
Sam68 (KHDRBS1) = assay: Sam68 small-molecule binders, primary screen, biochemical, small-molecule microarray, 635 nm fluorescence (AID 1125); settings: small-molecule microarray binding, higher = more signal;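 further: score merges 667 nm channel intensity with signal to noise over triplicate slides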
[7] = test system: Chordin-like protein 2 (CHRDL2); assay: CHRDL2 small-molecule binders, primary screen, biochemical, small-molecule microarray, 635 nm fluorescence (AID 1126); settings: small-molecule microarray binding, fluorescence 635 nm; higher = more signal;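 further: printed compound slides probed with Chrdl2 protein at 4 µg/mL for 1 h at 4 C; score merges 667 nm emission intensity with signal to noise over three replicate slides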
[8] = target: Concanavalin-A (Canavalia ensiformis) (UniProt P02866); assay: ConA small-molecule binders, primary screen, artefact control for SMM control protein annotation, biochemical, small-molecule microarray, Alexa647 label, 635 nm (AID 1127); settings: ConA-A647 binding fluorescence, higher = more signal;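 further: z combines 667 nm emission intensity with signal-to-noise across three replicate slides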
Chain of Concanavalin-A (Canavalia ensiformis) (P02866 whole entry, looked up): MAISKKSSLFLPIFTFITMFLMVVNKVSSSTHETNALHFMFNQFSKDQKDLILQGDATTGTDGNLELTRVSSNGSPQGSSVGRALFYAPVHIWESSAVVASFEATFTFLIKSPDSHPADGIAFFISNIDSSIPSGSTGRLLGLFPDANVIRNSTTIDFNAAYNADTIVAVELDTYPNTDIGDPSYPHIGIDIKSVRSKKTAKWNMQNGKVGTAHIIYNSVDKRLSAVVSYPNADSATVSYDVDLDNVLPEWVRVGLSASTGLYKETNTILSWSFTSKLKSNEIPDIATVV

[9] = anti-His antibody binders, primary screen, artefact control for SMM control protein annotation, biochemical, small-molecule microarray, 635 nm fluorescence (AID 1128); settings: anti-His Alexa647 antibody binding, higher = more signal;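 further: score merges feature fluorescence with signal-to-noise for each printed compound spot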
[10] = test system: Human papillomavirus type 1a E7 protein (residues 1-88); assay: HPV1a E7 small-molecule binders, primary screen, biochemical, small-molecule microarray, residues 1-88, 635 nm (AID 1129); settings: small-molecule microarray binding, fluorescence 635 nm; higher = more signal
[11] = target: Focal adhesion kinase 1 (Homo sapiens) (UniProt Q05397); assay: small-molecule microarray binders of FAK, primary screen, biochemical, 635/667 nm fluorescence, BSA, DTT (AID 1130); settings: PTK2 binding, 635 nm fluorescence, higher = more signal;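 further: composite of spot emission at 667 nm and signal to noise over triplicate slides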
Chain of Focal adhesion kinase 1 (Homo sapiens) (Q05397 whole entry, looked up): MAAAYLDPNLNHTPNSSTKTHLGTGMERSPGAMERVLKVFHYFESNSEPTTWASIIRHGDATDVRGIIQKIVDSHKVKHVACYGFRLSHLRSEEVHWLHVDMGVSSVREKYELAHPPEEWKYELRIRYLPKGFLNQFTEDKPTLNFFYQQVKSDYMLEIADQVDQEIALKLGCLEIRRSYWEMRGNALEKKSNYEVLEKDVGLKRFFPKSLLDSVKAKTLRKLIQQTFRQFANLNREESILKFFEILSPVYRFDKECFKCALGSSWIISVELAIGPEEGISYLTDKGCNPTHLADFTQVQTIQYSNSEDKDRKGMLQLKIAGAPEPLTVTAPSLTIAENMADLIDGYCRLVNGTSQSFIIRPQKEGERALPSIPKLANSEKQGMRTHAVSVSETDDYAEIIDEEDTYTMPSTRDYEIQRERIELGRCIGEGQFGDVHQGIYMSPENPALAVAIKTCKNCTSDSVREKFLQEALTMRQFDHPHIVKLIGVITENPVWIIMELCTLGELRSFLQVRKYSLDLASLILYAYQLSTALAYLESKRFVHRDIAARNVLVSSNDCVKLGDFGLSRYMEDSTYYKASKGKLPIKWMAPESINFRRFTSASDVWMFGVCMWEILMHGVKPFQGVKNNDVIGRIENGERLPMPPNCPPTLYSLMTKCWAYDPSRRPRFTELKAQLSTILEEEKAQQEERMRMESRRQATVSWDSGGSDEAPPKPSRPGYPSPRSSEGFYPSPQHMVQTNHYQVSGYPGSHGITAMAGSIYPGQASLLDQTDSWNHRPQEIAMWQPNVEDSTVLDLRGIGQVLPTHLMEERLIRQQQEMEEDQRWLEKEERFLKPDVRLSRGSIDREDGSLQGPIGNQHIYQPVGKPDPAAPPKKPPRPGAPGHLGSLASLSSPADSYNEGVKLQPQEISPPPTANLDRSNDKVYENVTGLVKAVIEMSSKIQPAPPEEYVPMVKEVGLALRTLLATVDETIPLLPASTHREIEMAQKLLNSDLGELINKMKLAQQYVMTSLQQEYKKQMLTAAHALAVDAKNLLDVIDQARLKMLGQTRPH

[12] = test system: Fibrinogen (Alexa647-labelled); assay: fibrinogen binders on compound microarrays, profiling panel, artefact control for SMM control-protein annotation, biochemical, small-molecule microarray, 635/667 nm fluorescence (AID 1131); settings: fibrinogen-A647 binding fluorescence, higher = more signal;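 further: z-score merges 667 nm fluorescence with per-spot signal-to-noise over triplicate slides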
[13] = target: Follistatin (Homo sapiens) (UniProt P19883); assay: follistatin binders on small-molecule microarrays, primary screen, biochemical, small-molecule microarray, 635/667 nm fluorescence (AID 1132); settings: FST binding, 635 nm fluorescence, higher = more signal
Chain of Follistatin (Homo sapiens) (P19883 whole entry, looked up): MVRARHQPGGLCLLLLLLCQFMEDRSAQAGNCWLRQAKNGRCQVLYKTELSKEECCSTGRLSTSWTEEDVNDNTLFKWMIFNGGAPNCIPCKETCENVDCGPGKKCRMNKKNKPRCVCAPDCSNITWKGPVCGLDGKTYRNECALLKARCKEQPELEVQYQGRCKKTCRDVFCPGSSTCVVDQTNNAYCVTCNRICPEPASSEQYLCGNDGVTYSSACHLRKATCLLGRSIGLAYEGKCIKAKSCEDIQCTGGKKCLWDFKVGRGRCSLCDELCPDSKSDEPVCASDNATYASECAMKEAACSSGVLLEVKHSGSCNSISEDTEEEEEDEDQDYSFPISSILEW

[14] = target: Fibroblast growth factor 2 (Homo sapiens) (UniProt P09038); assay: FGF2 binders on small-molecule microarrays, primary screen, biochemical, small-molecule microarray, 635/667 nm fluorescence (AID 1133); settings: small-molecule microarray binding, FGF2, fluorescence 635/667; higher = more signal
Chain of Fibroblast growth factor 2 (Homo sapiens) (P09038 whole entry, looked up): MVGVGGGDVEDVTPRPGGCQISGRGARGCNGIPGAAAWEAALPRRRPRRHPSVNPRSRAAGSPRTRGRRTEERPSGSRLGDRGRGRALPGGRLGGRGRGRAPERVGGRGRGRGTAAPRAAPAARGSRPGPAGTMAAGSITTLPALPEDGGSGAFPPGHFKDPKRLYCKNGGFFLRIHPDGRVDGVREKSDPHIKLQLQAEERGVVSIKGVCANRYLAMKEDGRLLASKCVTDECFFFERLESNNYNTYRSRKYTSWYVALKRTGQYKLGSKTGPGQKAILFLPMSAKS

[15] = mitochondrial membrane potential change in A549 cells, profiling panel, cell-based, JC-1 fluorescence, basal, 24 h, 100 nL (AID 1138); settings: higher = more signal;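 further: A549 lung adenocarcinoma cells under basal conditions with no added stimulus; test concentration not given here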
Lefty1 = Lefty1 binders on small-molecule microarrays, primary screen, biochemical, small-molecule microarray, 635/667 nm fluorescence (AID 1139); settings: small-molecule microarray binding, fluorescence 635/667; higher = more signal
[16] = test system: wheat germ agglutinin (Triticum aestivum), Alexa647-labelled; assay: wheat germ agglutinin binders on compound microarrays, profiling panel, artefact control for SMM control-protein annotation, biochemical, small-molecule microarray, 635/667 nm fluorescence (AID 1140); settings: WGA-A647 binding, 635 nm fluorescence, higher = more signal;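 further: score merges 667 nm feature emission with signal to noise over triplicate slides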
[17] = target: Luciferin 4-monooxygenase (Photinus pyralis) (UniProt P08659); assay: firefly luciferase enzyme inhibitors, primary screen, biochemical, luminescence, purified enzyme, 2006 set (AID 1141); settings: SteadyGlo luminescence, 30 min, higher = more signal, called active from +8 up or from −8 down;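 further: cell-free assay with purified firefly luciferase at 100 ng per well in PBS; test concentration not given here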
Chain of Luciferin 4-monooxygenase (Photinus pyralis) (P08659 whole entry, looked up): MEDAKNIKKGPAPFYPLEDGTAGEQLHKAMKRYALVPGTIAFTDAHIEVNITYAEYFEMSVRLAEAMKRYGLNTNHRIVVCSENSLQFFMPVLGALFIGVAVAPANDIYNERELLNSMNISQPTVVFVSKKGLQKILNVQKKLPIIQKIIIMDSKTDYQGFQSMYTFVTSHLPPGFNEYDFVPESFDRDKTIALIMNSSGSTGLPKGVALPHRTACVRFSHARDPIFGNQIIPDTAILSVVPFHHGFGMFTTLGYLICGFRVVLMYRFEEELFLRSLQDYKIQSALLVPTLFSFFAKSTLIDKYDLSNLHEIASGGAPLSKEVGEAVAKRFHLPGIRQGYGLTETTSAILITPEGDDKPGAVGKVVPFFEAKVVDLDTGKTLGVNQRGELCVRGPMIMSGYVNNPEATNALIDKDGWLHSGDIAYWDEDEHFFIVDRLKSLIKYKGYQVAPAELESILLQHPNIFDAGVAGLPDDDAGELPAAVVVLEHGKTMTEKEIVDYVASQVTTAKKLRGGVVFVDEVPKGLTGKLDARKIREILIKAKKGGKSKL

Structure (SMILES)	composite z-score (Albumin (Bos taurus))	composite Z-score [1]	composite z-score [2]	composite z-score [3]	composite z-score [4]	composite z-score [5]	composite z-score [6]	composite z-score (Sam68 (KHDRBS1))	composite z-score [7]	composite z-score [8]	composite z-score [9]	composite z-score [10]	composite z-score [11]	composite z-score [12]	composite z-score [13]	composite z-score [14]	z-score [15]	composite z-score (Lefty1)	composite z-score [16]	z-score [17]
O=C1[C@H]2[C@H]3[C@H](O)[C@H](O)CC(=NOC[C@@H](O)COCc4ccco4)[C@H]3CC[C@H]2C(=O)N1Cc1ccccc1	-0.13	0.48 (inactive)	-0.119	-0.192	-0.154	-0.867	-0.343	-0.333	0.836	-0.242	-0.267	-0.429	-0.326	-1.55	0.691	0.633	-0.287	0.496	-0.438	0.737 (inactive)
CC(=O)O[C@H]1C2=CO[C@H](C)[C@H]3[C@H]4C5=C([C@H](O)[C@H]6O[C@H]6C5=O)[C@H](OC4C)[C@@]23C(=O)[C@@H]2O[C@@H]21 (stereo not given in full)	0.767	0.719 (inactive)	0.0836	-0.0357	0.357	0.249	0.228	0.583	0.0249	-0.185	-0.497	0.121	-0.703	-0.331	-0.436	1.35	-0.837	0.0873	-0.515	-0.413 (inactive)
Cc1ccc(S(=O)(=O)n2c3ccccc3c3nnc(C(=O)c4ccccc4)nc32)cc1	-0.563	0.0578 (inactive)	0.12	0.012	-0.141	-0.111	0.246	-0.472	0.261	0.0083	-0.252	-0.0414	-0.0158	-1.08	0.583	0.978	-1.99	0.0671	-0.218	-4.76 (inactive)
CC(C)CON=C1C[C@@H](O)[C@@H](O)[C@@H]2[C@@H]3C(=O)N(c4ccc(F)cc4F)C(=O)[C@@H]3CC[C@H]12	0.541	0.109 (inactive)	-0.122	-0.17	0.501	0.602	0.311	1.28	0.554	0.303	0.686	1.11	0.436	0.424	0.714	0.375	-0.229	1.13	0.221	0.819 (inactive)
CO[C@@H]1COC(=O)[C@@H](C)NC(=O)CC=C[C@@H](C)[C@H](NS(=O)(=O)c2ccc(C)cc2)COC(=O)[C@H](C)NC(=O)CC=C[C@H]1C	-1.05	1.05 (inactive)	-0.0647	-0.184	-0.333	-0.634	-0.192	0.643	1.16	-1.05	-0.0135	-0.693	-0.0691	-0.965	0.848	0.0303	1.07	0.895	-0.694	-1.15 (inactive)
COC(=O)CC=C[C@@H](C)[C@@H](C=NO[C@@H]1O[C@H](COC(C)=O)[C@@H](OC(C)=O)[C@H](OC(C)=O)[C@H]1OC(C)=O)OC	0.216	-0.421 (inactive)	0.0303	-0.0294	-0.605	-0.152	0.124	0.702	-0.0703	-1.33	0.662	0.036	0.107	-0.0528	-0.186	-0.347	-0.361	-0.268	-0.421	0.86 (inactive)
COc1cccc([C@H]2Oc3ccc(OC)cc3C(=NO[C@H](C)c3cn([C@H](CO)Cc4ccccc4)nn3)[C@@H]2O)c1	-1.28	-0.372 (inactive)	-0.208	-0.187	0.406	0.418	0.0672	-0.779	0.08	-2.12	0.533	-0.323	-0.181	-0.095	-0.0053	0.185	-0.685	0.0027	-0.124	0.417 (inactive)
CSCC[C@@H]1NC(=O)CC=C[C@@H](C)COC(=O)[C@@H](C)COC1=O	-1.1	0.517 (inactive)	-0.155	-0.175	-0.762	-1.1	0.145	-0.399	0.683	-2.02	-0.888	-1.81	-0.948	-2.46	0.556	0.0867	1.31	-0.0168	-1.71	-0.343 (inactive)
C#CCCCON=C1C[C@@H](O)[C@@H](O)[C@@H]2[C@@H]3C(=O)N(c4cccc(Oc5ccccc5)c4)C(=O)[C@@H]3CC[C@H]12	-0.302	1.27 (inactive)	-0.373	-0.14	0.709	0.0922	0.762	-0.582	-0.771	-0.387	0.247	-0.936	-0.427	-1.13	-0.446	-0.455	0.8	-0.275	0.272	0.134 (inactive)
COC(=O)CC=C[C@@H](C)[C@@H](C=NOC[C@@H](O)[C@H]1O[C@@H]2OC(C)(C)O[C@@H]2[C@H]1O)NS(=O)(=O)c1ccc(C)cc1	-0.0786	-0.72 (inactive)	-0.215	-0.289	-0.0777	-0.152	-0.372	0.524	0.42	-0.137	1.93	0.607	-0.196	-0.174	0.597	0.276	-0.656	0.223	0.0146	0.543 (inactive)
O=C1[C@H]2[C@H]3[C@H](O)[C@H](O)CC(=NOCc4ccccc4)[C@@H]3CC[C@H]2C(=O)N1Cc1ccc2c(c1)OCO2	0.0462	0.0289 (inactive)	0.0306	-0.0131	0.618	-0.0974	-0.0389	-0.0391	0.124	-0.0139	0.0116	0.316	0.928	0.866	1.23	0.319	-0.368	0.268	0.261	0.729 (inactive)
